High-throughput results (PubChem BioAssay)
Sampled rows, rich in hits. Any-hit rate of the full collection: about 4.7%.
PLK1 inh: blocks human PLK1 kinase activity; P53350; recombinant PLK1 kinase, TR-FRET peptide phosphorylation; inhibition, % at 10 µM; hit rate 0.53% among 97,000; AID 619;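 active means inhibition of 50% or more in the single-concentration screen; inactive means inhibition below 50%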
Pyk2 oligo antag: antagonists of human Pyk2 oligomerization; Q14289; Q293 cells, Pyk2 FERM NanoBiT luminescence; stronger effect = lower value; z-score (the deposit names both 25 µM and 10 µM); hit rate 0.83% among 99,000; AID 1347419;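 active means Z-score of -3 or lower, scaled per plate to the spread of control and sample wells; inactive means z-score above -3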;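 further: negative z-score means lost luminescence so less FERM oligomerization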
Cav3 T inh: human Cav3.2 channel inhibition, primary screen; Cav3.2-expressing cells, Fluo-4 calcium fluorescence FDSS; stronger effect = lower value; B-score at 10 µM; hit rate 4% among 100,000; AID 449739;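 active means single-dose well whose peak fluorescence ratio is a statistical outlier from its plate by either plate-standardised score or position-corrected B-score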
Target sequence (O95180 whole entry, looked up): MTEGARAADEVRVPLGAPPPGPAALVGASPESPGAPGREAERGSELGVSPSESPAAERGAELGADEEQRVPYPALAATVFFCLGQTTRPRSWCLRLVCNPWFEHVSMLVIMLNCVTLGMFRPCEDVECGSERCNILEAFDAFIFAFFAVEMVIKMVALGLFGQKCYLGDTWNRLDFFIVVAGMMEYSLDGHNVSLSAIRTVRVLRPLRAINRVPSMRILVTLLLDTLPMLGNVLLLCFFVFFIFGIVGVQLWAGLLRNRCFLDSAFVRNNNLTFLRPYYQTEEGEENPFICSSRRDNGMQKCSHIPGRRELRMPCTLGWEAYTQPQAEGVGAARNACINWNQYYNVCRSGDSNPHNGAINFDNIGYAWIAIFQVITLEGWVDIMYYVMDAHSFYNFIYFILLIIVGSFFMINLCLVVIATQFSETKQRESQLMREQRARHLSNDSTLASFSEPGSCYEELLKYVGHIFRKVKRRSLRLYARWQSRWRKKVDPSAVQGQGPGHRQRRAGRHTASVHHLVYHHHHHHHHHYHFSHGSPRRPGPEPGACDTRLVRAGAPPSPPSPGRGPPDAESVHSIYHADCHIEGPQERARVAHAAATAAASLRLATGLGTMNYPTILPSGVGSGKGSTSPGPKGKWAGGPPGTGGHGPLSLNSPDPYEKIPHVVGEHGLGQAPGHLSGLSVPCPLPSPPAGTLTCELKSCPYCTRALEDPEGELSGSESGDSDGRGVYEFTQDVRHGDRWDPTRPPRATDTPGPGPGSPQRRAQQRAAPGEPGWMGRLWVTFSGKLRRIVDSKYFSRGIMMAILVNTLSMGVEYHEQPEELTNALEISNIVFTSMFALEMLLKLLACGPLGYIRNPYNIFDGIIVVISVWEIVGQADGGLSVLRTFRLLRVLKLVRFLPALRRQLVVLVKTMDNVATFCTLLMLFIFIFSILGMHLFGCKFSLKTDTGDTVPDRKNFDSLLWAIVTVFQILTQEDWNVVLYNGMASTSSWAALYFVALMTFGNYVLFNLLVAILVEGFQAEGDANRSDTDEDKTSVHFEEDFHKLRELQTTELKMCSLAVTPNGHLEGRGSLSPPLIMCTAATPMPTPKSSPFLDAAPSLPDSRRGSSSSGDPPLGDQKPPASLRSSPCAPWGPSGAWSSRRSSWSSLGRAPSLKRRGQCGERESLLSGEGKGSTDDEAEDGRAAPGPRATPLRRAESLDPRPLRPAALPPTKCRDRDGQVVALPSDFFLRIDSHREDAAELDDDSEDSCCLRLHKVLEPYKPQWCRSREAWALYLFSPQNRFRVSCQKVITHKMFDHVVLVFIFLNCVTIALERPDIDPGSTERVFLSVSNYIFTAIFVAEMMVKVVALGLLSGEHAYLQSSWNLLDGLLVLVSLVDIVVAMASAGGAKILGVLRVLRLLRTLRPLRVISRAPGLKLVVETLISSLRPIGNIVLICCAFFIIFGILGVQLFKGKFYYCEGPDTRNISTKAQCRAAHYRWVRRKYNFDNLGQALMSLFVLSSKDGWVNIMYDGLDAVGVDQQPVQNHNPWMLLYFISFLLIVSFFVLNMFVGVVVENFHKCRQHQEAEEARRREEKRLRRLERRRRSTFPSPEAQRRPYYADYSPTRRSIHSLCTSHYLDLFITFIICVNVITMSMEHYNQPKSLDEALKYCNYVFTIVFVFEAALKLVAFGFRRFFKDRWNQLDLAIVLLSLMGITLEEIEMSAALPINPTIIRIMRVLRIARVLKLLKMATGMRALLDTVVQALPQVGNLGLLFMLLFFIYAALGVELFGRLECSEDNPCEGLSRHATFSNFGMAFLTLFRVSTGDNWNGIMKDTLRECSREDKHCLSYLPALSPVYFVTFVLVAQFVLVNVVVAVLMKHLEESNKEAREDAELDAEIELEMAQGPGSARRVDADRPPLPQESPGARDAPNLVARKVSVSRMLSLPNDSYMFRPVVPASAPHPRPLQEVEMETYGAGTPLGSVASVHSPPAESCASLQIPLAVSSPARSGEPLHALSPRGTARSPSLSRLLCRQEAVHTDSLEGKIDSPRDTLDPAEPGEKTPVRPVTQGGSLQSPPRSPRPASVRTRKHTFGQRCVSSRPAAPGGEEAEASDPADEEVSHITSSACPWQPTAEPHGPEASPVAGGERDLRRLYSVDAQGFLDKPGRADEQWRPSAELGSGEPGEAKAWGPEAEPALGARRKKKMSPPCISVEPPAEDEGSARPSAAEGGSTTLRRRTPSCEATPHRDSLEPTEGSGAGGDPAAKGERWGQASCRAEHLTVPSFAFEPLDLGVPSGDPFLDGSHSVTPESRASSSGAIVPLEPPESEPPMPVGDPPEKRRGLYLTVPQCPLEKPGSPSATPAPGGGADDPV
sdo1 growth: restores growth of sdo1-depleted yeast | AID 817 | hit rate 0.21% among 140,000 | z-score at 10 µM | S. cerevisiae sdo1-depleted JHY4D growth rescue, OD600 30 h; stronger effect = higher value; pdr5 snq2 efflux-pump mutant strain;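 active means z-score above 3 at both the 24 hr and the 30 hr optical density reads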
DAT uptake mod: human DAT dopamine uptake with cocaine, either direction; AID 449768; hit rate 1.3% among 110,000; B-score at 10 µM; LLC-PK1 hDAT cells, [14C]-dopamine uptake with cocaine IC80; actives deviate in either direction;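 active means Z score or B-score, a plate-position-corrected score, falls beyond the plate's 99.7% confidence bounds, in either direction; inactive means both scores lie inside the 99.7% bounds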
Plk1 PBD FP: Plk1 (human) PBD binding inhibition. P53350. Plk1 PBD phosphopeptide binding, fluorescence polarization. inhibition, %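 (tested at about 20 µM)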. hit rate 0.13% among 97,000. AID 693; in the data active means inhibition above about 34%, passing the limit was not always enough
PBD redox DR: redox cycling H2O2 generation counter-screen for Plk1 PBD; shares compounds with Plk1 PBD FP; DTT; 120 tested, under 10 active; EC50, µM; call rule not given here
SDO1 rescue DR: confirmation of growth rescue in SDO1-depleted yeast, bone marrow failure; OD recovery (no concentration beside the values); shares compounds with sdo1 growth; hit rate 44% among 440; S. cerevisiae JHY4D (SDO1-depleted) growth rescue, OD600, 30 h; stronger effect = higher value; efflux-deficient strain, SNQ2 and PDR5 mutated;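 active means yeast growth recovered at 30 hours, either rising with dose fitted slope above 0.001 or with average optical density gain above 0.07, some results past the limit were not filed as active; inactive means growth falling with dose or no effect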
Numbers stand for hits; . = inactive; / = no result given.

SMILES	PLK1 inh	Pyk2 oligo antag	Cav3 T inh	sdo1 growth	DAT uptake mod	Plk1 PBD FP	SDO1 rescue DR	others
Cc1nc2ccccc2n1CSc1ccccc1	/	/	/	.	/	/	/
O=C1CSC(c2ccccn2)N1c1ccccc1 (stereo not given)	.	.	.	4.1	.	.	0.0797
CCOc1ccc(C2C(C(=O)c3ccco3)=C(O)C(=O)N2CCN(C)C)cc1 (stereo not given)	.	/	/	.	/	.	/
Cc1ccnc(NC(=O)c2sc3ccccc3c2Cl)c1	/	/	/	3.9	/	/	0.13
O=C(Cn1cc(C(F)(F)F)ccc1=O)N/N=C/c1cccc(Cl)c1	/	/	/	.	/	/	/
Cc1ccc(S(=O)(=O)N2CC=C(c3ccc(F)cc3)CC2)cc1	/	/	/	7.1	/	/	.
O=C1COc2ccc(C(=O)COC(=O)Cn3cnc4ccccc43)cc2N1	/	.	.	.	.	/	/
CC(C)(C)[C@H]1C=C(C(N)=O)O[C@@H](OCCCCO)C1	/	/	.	/	.	/	/
Cc1ccc(CNC(=O)c2cc3c(=O)n(C)c4ccccc4c3n2C)cc1	.	/	.	.	.	62	/	PBD redox DR=.
Cc1ccc(N(Cc2cc3cc(C)ccc3[nH]c2=O)S(=O)(=O)c2ccccc2)cc1	/	/	/	.	/	/	/
CC(CCc1ccccc1)NC(=O)CSc1nc(N)cc(N)n1 (stereo not given)	.	.	.	13.3	.	.	0.107
CCOC(=O)C1CCCN(C(=O)c2ccccc2SCCOC)C1 (stereo not given)	.	.	.	.	.	.	0.081
COc1ccc(N2CCN(C(=O)CSc3nnc4n3C(C)(C)Cc3ccccc3-4)CC2)cc1	.	.	/	.	.	.	/
O=c1oc2ccccc2c2nccnc12	.	.	.	5.4	.	.	.
COc1cc(/C=N/NC(=O)c2ccoc2C)ccc1O	/	/	/	.	/	/	0.074
COCCNC(=O)c1ccc(CS(=O)(=O)c2ccc(OC)cc2)o1	.	/	.	.	.	.	/
O=C(O)C1CCCCC1C(=O)Nc1ccc2c(c1)OCCO2 (stereo not given)	.	.	.	.	.	52	/	PBD redox DR=.
O=c1[nH]c(CSc2nc3ccccc3[nH]2)nc2c1cnn2-c1ccccc1	/	/	/	.	/	/	/
NC1=NC2(CCCCC2)N=C(Nc2ccc(Br)cc2)N1	/	/	/	.	/	/	/
Cc1ccc2cc(C#N)c(SCC(=O)Nc3ccc4sc(C)nc4c3)nc2c1	.	/	/	.	/	.	0.104
Cc1ccc(C(=O)NCCCN2CCOCC2)o1	.	.	.	.	.	.	.
CNC(=O)c1cc2cc(OC)ccc2oc1=N	/	.	.	12.2	.	/	0.102
Cc1cccc(C)c1NC1=NC(=S)N(c2ccccc2)C12CCOC(C)(C)C2 (stereo not given)	.	.	.	.	.	111	/	PBD redox DR=.
COc1ccc(CNC(=O)COC(=O)[C@H](Cc2c[nH]c3ccccc23)NC(=O)c2cccs2)cc1	/	/	/	.	/	/	/
CC12CCC(C(=O)Nc3nccs3)(OC1=O)C2(C)C (stereo not given)	.	.	.	3	.	.	0.091
SMILES	PLK1 inh	Pyk2 oligo antag	Cav3 T inh	sdo1 growth	DAT uptake mod	Plk1 PBD FP	SDO1 rescue DR	others
CC(C)c1nnc(NC(=O)CSc2ncn[nH]2)s1	.	.	.	.	.	.	/
CC1(C)NC(=O)N(CC(O)CN2C(=O)NC(C)(C)C2=O)C1=O	.	.	.	9.1	.	.	0.13
O=C(C1CCCCC1)N1CCC(c2nc3ccccc3[nH]2)CC1	.	.	.	.	.	.	/
CC(C)c1ccc(NC(=O)C2CCCN(S(=O)(=O)c3cnc[nH]3)C2)cc1 (stereo not given)	.	/	.	.	.	.	.
COc1ccc(-c2cc(C)nc(SCc3cccc(C(=O)O)c3)n2)cc1	/	/	/	.	/	/	/
CC(=O)C1=C(C)NC(SCC(=O)Nc2nccs2)=C(C#N)C1c1ccccc1Cl (stereo not given)	/	/	/	.	/	/	/
Brc1ccc(C2Nc3cccc4cccc(c34)N2)s1	/	/	/	.	/	/	/
CC(C)COC(=O)c1cc(-c2ccc(/C=N/n3cnnc3)o2)ccc1Cl	.	.	.	4	.	.	0.12
O=C(c1ccc(Cl)cc1)c1ccc(CN2C(=O)c3ccccc3C2=O)o1	.	.	.	.	.	.	/
Cc1cccc(NC(=O)Cc2ccc(F)cc2)c1	.	.	.	6.8	.	.	0.075
C/C(=N/NC(=O)c1ccc(C)s1)c1cccc(NC(=O)COc2ccc(Cl)cc2Cl)c1	.	/	.	.	.	.	.
C=C(C)C(=O)Nc1cccc(C2=NOC3(C2)C[C@H](C(N)=O)N(C(=O)/C=C/C)C3)c1 (stereo not given in full)	/	/	.	/	.	/	/
CC(C)NC(=O)c1nn(C)c2ccccc12	/	/	/	.	/	/	/
O=C1C(C2=C(O)c3ccccc3C2=O)=Nc2ccccc21	.	.	.	.	.	66	/	PBD redox DR=29
COc1ccc(NC(=O)CSc2nc3ccccc3c(=O)n2CCNC(C)=O)c(OC)c1	.	.	.	.	.	.	/
COc1ccccc1NC(=O)CNc1ccc(F)c(Cl)c1	/	/	/	.	/	/	/
Cc1ccc(NC(=S)N2CCN(c3ncccn3)CC2)c(C)c1	/	/	/	.	/	/	/
CCn1c(SCC(N)=O)nnc1-c1ccc(S(=O)(=O)N2CCN(C)CC2)cc1	.	.	.	.	.	44	/	PBD redox DR=.
Nc1cc(-c2ccc(Br)cc2)nn1S(=O)(=O)c1cccc2nsnc12	.	/	/	.	/	47	/	PBD redox DR=.
Cc1ccsc1C(=O)N1CC(=O)Nc2ccccc21	.	.	.	.	.	.	/
O=C(COC(=O)Cc1cccs1)Nc1ccccc1	.	.	.	.	.	.	0.034
O=C(NCC1CCCO1)c1ccc(COc2ccccc2Br)cc1 (stereo not given)	/	/	/	.	/	/	/
O=C1COc2ccc(C(=O)COC(=O)c3ccc4ccccc4n3)cc2N1	.	.	.	.	.	.	0.099
OCC(CO)(CO)N=Cc1cc(Br)ccc1O	.	.	-7.1	.	.	47	/	PBD redox DR=.
O=c1[nH]cc(COCc2ccccc2)c(=O)[nH]1	.	.	.	.	.	46	/	PBD redox DR=.
Cc1cc(C(F)(F)F)c2c(N)c(C(=O)Nc3cc(C)on3)sc2n1	.	.	.	.	.	.	/
COC(=O)CNC(=O)C12CC3(C)CC(C)(CC(C)(C3)C1)C2	.	.	.	.	.	33	/	PBD redox DR=.
COc1ccc(C2=NOC(C(=O)Nc3cccnc3)C2)cc1 (stereo not given)	.	.	.	3.5	.	.	.
Cn1cc(SCC(=O)Nc2ccc3c(c2)OCCO3)c2ccccc21	.	/	.	.	.	44	/	PBD redox DR=.
c1cnc(N2CCSCC2)nc1	.	.	.	8.9	.	.	.
